Source: PubChem BioAssay (several laboratories)
SKN-1 block – suppressors of acrylamide-induced Pgst-4::GFP reporter in worms, primary screen, SKN-1 inhibitor project, whole organism, uHTS, GFP/RFP fluorescence ratio, strain VP596; 0.49% of 360,000 active; C. elegans VP596 Pgst-4::GFP/RFP ratio, 24 h; inhibition, % at 21.8 µM;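 active means interference check ratio from 0.5 to 1.5 plus GFP to RFP signal ratio inhibition reaching or exceeding a fixed threshold, cut at about 30% in these data, passing the limit was not always enough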
SUMO Mot1 rescue – yeast Mot1-301 growth rescue at high temperature, primary screen, SUMOylation pathway inhibitor project, S. cerevisiae, ATP luminescence, 38.5C; AID 2716, 2010; 1% of 320,000 active; growth rescue, % at 18.8 µM; S. cerevisiae Mot1-301 growth rescue; percent above DMSO median, 100 means doubled;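 active means every valid replicate shows activation above 250% relative to neutral control wells; inactive means the rest, any valid replicate at or below 250%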
sPLA2-III inh – human group III sPLA2 inhibitors, primary screen, biochemical, QFRET, BODIPY PC-A2 liposome substrate; AID 743126, 2013; 0.56% of 370,000 active; Group 3 secretory phospholipase A2 (Homo sapiens), Q9NZ20; inhibition, % at 12.2 µM; QFRET BODIPY PC-A2 liposome hydrolysis, fluorescence;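 active means inhibition above mean plus 3 SD of compounds lying within the high and low control bounds, cut at about 19% in these data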
Target sequence (Q9NZ20 whole entry, looked up): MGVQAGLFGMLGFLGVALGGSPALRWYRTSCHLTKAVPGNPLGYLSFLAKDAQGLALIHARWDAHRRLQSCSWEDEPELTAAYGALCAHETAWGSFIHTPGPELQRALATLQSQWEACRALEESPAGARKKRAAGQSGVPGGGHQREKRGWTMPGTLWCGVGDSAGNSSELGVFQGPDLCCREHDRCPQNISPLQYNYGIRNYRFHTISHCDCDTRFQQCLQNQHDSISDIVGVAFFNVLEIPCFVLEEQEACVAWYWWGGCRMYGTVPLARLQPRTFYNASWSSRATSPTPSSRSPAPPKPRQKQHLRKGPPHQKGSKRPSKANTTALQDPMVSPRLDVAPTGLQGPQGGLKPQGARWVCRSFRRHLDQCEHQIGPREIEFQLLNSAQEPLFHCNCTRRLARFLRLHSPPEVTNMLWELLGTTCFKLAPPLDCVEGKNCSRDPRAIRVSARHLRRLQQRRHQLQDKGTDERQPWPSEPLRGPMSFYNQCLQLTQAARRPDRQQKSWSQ
Efflux pump inh – inhibitors of Candida efflux pumps in yeast, primary screen, S. cerevisiae, Nile Red, multiplex; S. cerevisiae Candida pump triplex; inhibition, % at 10 µM; 0.44% of 330,000 active; AID 485275, 2010;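 active means plate passing quality check with inhibition over a set limit, or well fluorescence over plate mean plus 4 SD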;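 further: Nile Red retained in pooled yeast measured as flow cytometry median fluorescence; higher means more Nile Red kept so more efflux inhibition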
Hits are given with their value; 0 = inactive; - = no result shown. In the library only some 2.2% were active in any assay of this set; here they are far more common.

SMILES	SKN-1 block	SUMO Mot1 rescue	sPLA2-III inh	Efflux pump inh
COCCn1c(SCc2ccc(C)cc2)nc2c1c(=O)[nH]c(=O)n2C	0	0	0	0
c1csc(-c2ccc3ccccc3n2)c1	43.0	0	0	0
Cc1ccc(NC(=O)CN(C)C(=O)c2cccc(S(=O)(=O)NCc3ccccc3)c2)cc1	0	0	0	0
Cc1ccc(NC2=Nc3ccccc3N3C2=Nc2c(c(C)nn2-c2ccccc2)C3c2ccc(O)c(O)c2)cc1 (centres undefined)	36	-	0	-
CCCCS/C(=C(/C#N)C(N)=O)c1cc2c([nH]1)CCCC2	36.6	0	0	0
CCCc1c(C(=O)NNc2cc(C(F)(F)F)ccc2Cl)cnn1-c1ccccc1	0	0	0	0
CCOC(=O)c1ccccc1NC(=S)N1CCN(C(=O)c2ccco2)CC1	0	0	0	0
Nc1ncnc2c1ncn2[C@@H]1O[C@H](CNCc2c(OCc3ccccc3F)ccc3ccccc23)[C@@H](O)[C@H]1O	0	0	0	0
C=CCN1[C@H](Cc2ccccc2)COc2cc(F)ccc2S1(=O)=O	-	-	0	-
CC1(C)C(=O)Nc2ccccc2N1C(=O)CN1C(=O)NC(CCc2ccccc2)C1=O (centres undefined)	0	345	0	0
Clc1ccc(C=Cc2ccccn2)c(Cl)c1	85	-	0	-
Cc1ccc(CNC(=O)C(=O)NCC2OCCN2S(=O)(=O)c2ccc(C)cc2)cc1 (centres undefined)	0	0	0	0
COc1cc(SC)ccc1C(=O)Nc1ccccc1	0	0	0	0
CCc1nc2ccc(C(=O)NCCCn3ccnc3)cn2c1N(C)CCC(C)C	0	-	0	-
Cn1c(=O)c2c(c3ccccc31)OC(C)(C)C=C2	-	-	0	-
Fc1ccccc1-c1nc(-c2ccccc2)no1	0	0	0	0
O=C1c2ccccc2CCc2ccc(Br)cc21	36	0	0	0
O=C1/C(=C\c2ccc(C(F)(F)F)cc2)CSc2sccc21	37	0	0	0
COc1ccc(C)cc1S(=O)(=O)N1CCCC(N2CCOCC2)C1 (centres undefined)	0	0	0	0
O=C(O)c1ccccc1C(=O)NCc1ccc(F)cc1	0	0	0	0
O=C(Nc1ccc(Br)cc1)C1CCCC1	0	333	0	0
Nc1nc(-c2ccc(-c3ccccc3)cc2)cs1	66	0	0	0
CC1(C)CC(=O)C=C(Nc2ccccc2NC(=O)c2cc(Cl)ccc2F)C1	-	-	0	-
CC1CCC(C(=O)NC(C(=O)NCc2ccccn2)C(C)C)CC1 (centres undefined)	0	343.6	0	0
COc1cc2nc(C3CC3)n(NC(=O)c3ccc(Cl)cc3)c(=O)c2cc1OC	36.9	0	0	0
SMILES	SKN-1 block	SUMO Mot1 rescue	sPLA2-III inh	Efflux pump inh
CCn1c(CSc2nnc(-c3ccncc3)n2CCOC)nc2cc(C(=O)O)ccc21	38	0	0	0
CCN(CC)S(=O)(=O)c1ccc(N2CCOCC2)c(NC(=O)COc2ccc(C#N)cc2)c1	0	-	0	0
Cc1ccc(CNC(=O)CN(C(=O)C2(C)CC(=O)N=C3C=CC=CN32)c2ccc(F)cc2)cc1 (centres undefined)	0	0	0	0
O=C(NCc1ccncc1)c1ccc(-c2ccc(F)c(F)c2)c2ccoc12	62.1	-	0	-
O=C(O)COc1ccc(/C=N/NC(=O)C(O)(c2ccccc2)c2ccccc2)cc1	40	0	0	0
Cc1nn(C)cc1CNC(=O)Nc1ccc(Br)cc1Cl	0	0	0	0
CCOC(=O)[C@]12CCCCC/C=C\1N(CCc1ccc(Cl)cc1)C(=O)[C@H]2CC(=O)NCc1ccc(C)o1	-	-	0	-
O=C(COC(=O)c1cc[n+]([O-])cc1)Nc1c(Cl)cccc1C(F)(F)F	0	0	0	0
CC(C)C[C@H](NC(=O)c1ccc(Cl)c(Cl)c1)C(=O)N1CCC[C@H]1C(=O)NCc1ccccc1	-	-	0	-
O=[N+]([O-])c1ccc(Nc2ccccc2)c2nonc12	35.1	0	0	0
CC(=O)NS(=O)(=O)c1ccc(Nc2ccc([N+](=O)[O-])c3nonc23)cc1	35.4	0	0	0
CN(c1ccccc1)c1ccc(/C=C(/CCC(=O)O)c2nc3ccccc3s2)cc1[N+](=O)[O-]	0	-	20	-
O=C(O)c1ccc(/C=N/NC(=O)C(O)(c2ccccc2)c2ccccc2)cc1	0	0	0	0
O=C(O)c1ccccc1C(=O)NNc1ccc(F)cc1	0	267	0	0
COc1cc(C)c(S(=O)(=O)NCc2ccc3c(c2)OCO3)cc1C	0	0	0	0
COc1ccccc1C(=O)OCC(=O)Nc1cc(S(=O)(=O)N2CCOCC2)ccc1N1CCCC1	0	407.2	0	0
Cc1cccn2c(=O)c(C=O)c(N3CC(C)OC(C)C3)nc12 (centres undefined)	0	0	0	0
O=C(NCc1ccccc1)N1CCCC1	0	0	0	0
CCCC(=O)N1CCC1(C)C(=O)Nc1cccc(OC(C)C)c1 (centres undefined)	0	-	0	-
O=C(COc1ccc2cc(-c3ccccc3)c(=O)oc2c1)NCC1CCC(C(=O)O)CC1 (centres undefined)	0	988.0	0	0
COc1cc(C=O)ccc1Oc1nc(Nc2ccc(F)cc2F)nc(N2CCOCC2)n1	0	334	0	0
Cc1ccc(-c2noc(CNc3ccccc3)n2)cc1	0	0	0	0
Cc1cc(C)n(Cc2ccc(C(=O)NCc3ccco3)o2)n1	36	0	0	0
O=C(COC(=O)c1ccc(Cl)nc1)NNC(=O)c1ccc(Cl)cc1	0	0	0	0
O=C(c1cc(NC(=O)C23CC4CC(CC(C4)C2)C3)cc(NC(=O)C23CC4CC(CC(C4)C2)C3)c1)N1CCCCC1	-	0	-	1.1
SMILES	SKN-1 block	SUMO Mot1 rescue	sPLA2-III inh	Efflux pump inh
Nc1nc(-c2ccc(Oc3ccccc3)cc2)cs1	44	0	0	0
COC(=O)[C@]12C[C@H](CC(=O)NCc3ccc(OC)c(OC)c3)C(=O)N(CCc3ccc(OC)c(OC)c3)C1=C[C@H](C(C)(C)C)O[C@@H]2C	-	-	0	-
CCNC1=C(Cl)C(=O)c2ccccc2C1=O	36.6	0	0	0
CCCCc1ccc(-c2nc(N)n[nH]2)cc1	0	840	0	0
COc1ccc(-c2nc(CS(=O)(=O)CC(=O)NC3CCCCC3C)c(C)o2)cc1 (centres undefined)	0	0	0	0
COc1ccc(C(C)=O)cc1CN1C(=O)C(C)ON=C1c1ncccc1C (centres undefined)	0	-	0	-
Cc1c(C)n(C)c2ccc(C(=O)NCCN3CCOCC3)cc12	50	0	0	0
Cc1csc(=O)n1CC(=O)Nc1nc2ccccc2s1	0	320.6	0	0
COC(=O)C1=C(C)N(C)C(=NCc2cccc(C(F)(F)F)c2)NC1c1ccc(F)cc1 (centres undefined)	-	-	0	-
